Experiment [1] in a line: antimalarial activity against Dd2 strain (AID 2302;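 active = growth inhibition above 50% at the single 2 µM test dose, taken to imply half-maximal potency below 2 µM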;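 also: 0% = DMSO untreated growth and 100% = chloroquine plus artemisinin killed control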). The settings on record: P. falciparum Dd2 in RBCs, LDH growth readout, 72 h; at 2 µM; stronger effect = higher value.
Experiment [2] is described as follows: human hepatoma cell viability loss – ATP luminescence, cytotoxicity control for P. falciparum antimalarial project, primary screen (AID 2303;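 active = inhibition above 50%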;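 also: 0% = DMSO wells and 100% = digitonin-killed cells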). The settings on record: HepG2 viability, 24-48 h, at 10 µM, stronger effect = higher value.
Experiment [3] deals with L-lactate dehydrogenase (Plasmodium falciparum (isolate CDC / Honduras)) (UniProt Q27743). As to the kind of experiment: PfLDH activity inhibition – cell lysate, 3D7 strain, counter-screen for P. falciparum growth inhibition project (AID 2304).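 Also: 0% = vehicle and 100% = reference inhibitor.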 The settings on record: P. falciparum 3D7 crude extract, LDH APAD/NBT absorbance; at 2 µM; stronger effect = higher value.
The nature of experiment [4]: inhibition of 3D7 malaria parasite growth – strain 3D7 (AID 2306).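 Also: 0% = DMSO wells and 100% = chloroquine plus artemisinin control wells.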 The settings on record: P. falciparum 3D7 erythrocytic growth, LDH absorbance, 72 h; at 2 µM; stronger effect = higher value.
Experiment [5] has as its target Calcium-dependent protein kinase 1 (Plasmodium falciparum (isolate 3D7)) (UniProt P62344). As to the kind of experiment: PfCDPK1 kinase inhibitors, biochemical, TCAMS library (AID 1159585; cut-off not given, nearly all actives have IC50 up to about 0.98 µM;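 also: inhibitors leave more ATP so luminescence rises with inhibition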). The settings on record: recombinant PfCDPK1, Kinase-Glo ATP depletion luminescence. In general terms: Kinase-Glo measures the ATP left after a reaction by luminescence.
The target in experiment [6] is Plasmodium falciparum protein kinase 6 (PK6, PF3D7_1337100) (UniProt Q8IDW1). Briefly: PfPK6 kinase inhibitors, biochemical, TCAMS library (AID 1159586). The note with it: recombinant PfPK6, Kinase-Glo ATP depletion luminescence.
Experiment [7] deals with Protein kinase 7 (PK7), Plasmodium falciparum 3D7 (PF3D7_0213400) (UniProt Q7YTF7). As to the kind of experiment: inhibition of Plasmodium PK7 catalytic activity – biochemical, TCAMS antimalarial set, Kinase-Glo luminescence (AID 1159587). The settings on record: recombinant PfPK7, Kinase-Glo ATP depletion luminescence.
The target of experiment [8] is Calcium-dependent protein kinase 4 (Plasmodium falciparum (isolate 3D7)) (UniProt Q8IBS5). Briefly: PfCDPK4 kinase inhibitors, biochemical, TCAMS library (AID 1159588; cut-off not given, nearly all actives have IC50 up to about 0.91 µM). The settings on record: recombinant PfCDPK4, Kinase-Glo ATP depletion luminescence.

We go through 21 molecules from PubChem BioAssay.

A number with no mark means an inactive call. For part of these data: Entries with a potency or affinity are not part of this list. Calls of active or inactive are those of the source. Unless noted, no rule for the calls is given here.

Chain of L-lactate dehydrogenase (Plasmodium falciparum (isolate CDC / Honduras)) (Q27743 whole entry, looked up): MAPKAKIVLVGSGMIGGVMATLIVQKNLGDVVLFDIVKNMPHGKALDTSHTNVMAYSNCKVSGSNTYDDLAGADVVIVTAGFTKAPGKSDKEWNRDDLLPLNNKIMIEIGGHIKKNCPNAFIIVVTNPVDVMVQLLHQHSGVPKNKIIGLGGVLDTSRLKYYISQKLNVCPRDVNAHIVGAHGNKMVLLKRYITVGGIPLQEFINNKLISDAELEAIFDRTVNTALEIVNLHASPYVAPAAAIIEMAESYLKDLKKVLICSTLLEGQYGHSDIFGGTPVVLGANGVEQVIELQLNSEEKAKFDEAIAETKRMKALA
Chain of Protein kinase 7 (PK7), Plasmodium falciparum 3D7 (PF3D7_0213400) (Q7YTF7 1-343): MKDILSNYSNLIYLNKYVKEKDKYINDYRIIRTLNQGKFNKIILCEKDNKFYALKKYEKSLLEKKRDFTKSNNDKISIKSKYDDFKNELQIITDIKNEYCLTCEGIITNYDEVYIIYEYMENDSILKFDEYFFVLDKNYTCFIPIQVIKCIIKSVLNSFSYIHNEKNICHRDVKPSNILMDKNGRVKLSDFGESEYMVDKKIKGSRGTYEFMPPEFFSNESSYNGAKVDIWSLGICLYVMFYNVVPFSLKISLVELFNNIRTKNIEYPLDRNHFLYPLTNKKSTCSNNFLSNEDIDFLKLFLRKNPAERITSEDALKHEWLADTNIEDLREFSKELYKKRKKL
Chain of Calcium-dependent protein kinase 4 (Plasmodium falciparum (isolate 3D7)) (Q8IBS5 whole entry, looked up): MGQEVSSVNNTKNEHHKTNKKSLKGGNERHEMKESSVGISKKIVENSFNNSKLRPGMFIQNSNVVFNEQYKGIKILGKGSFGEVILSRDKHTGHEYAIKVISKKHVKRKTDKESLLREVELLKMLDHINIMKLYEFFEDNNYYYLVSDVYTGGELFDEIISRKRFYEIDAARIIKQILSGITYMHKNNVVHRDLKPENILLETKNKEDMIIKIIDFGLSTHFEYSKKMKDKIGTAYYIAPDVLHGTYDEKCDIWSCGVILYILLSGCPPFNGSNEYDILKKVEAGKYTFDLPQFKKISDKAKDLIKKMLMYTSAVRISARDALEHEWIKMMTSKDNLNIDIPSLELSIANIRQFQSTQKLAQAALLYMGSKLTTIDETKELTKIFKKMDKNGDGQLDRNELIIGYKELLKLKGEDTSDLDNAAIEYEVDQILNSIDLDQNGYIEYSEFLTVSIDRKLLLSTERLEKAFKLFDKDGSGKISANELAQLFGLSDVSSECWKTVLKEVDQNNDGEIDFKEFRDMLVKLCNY
Chain of Calcium-dependent protein kinase 1 (Plasmodium falciparum (isolate 3D7)) (P62344 whole entry, looked up): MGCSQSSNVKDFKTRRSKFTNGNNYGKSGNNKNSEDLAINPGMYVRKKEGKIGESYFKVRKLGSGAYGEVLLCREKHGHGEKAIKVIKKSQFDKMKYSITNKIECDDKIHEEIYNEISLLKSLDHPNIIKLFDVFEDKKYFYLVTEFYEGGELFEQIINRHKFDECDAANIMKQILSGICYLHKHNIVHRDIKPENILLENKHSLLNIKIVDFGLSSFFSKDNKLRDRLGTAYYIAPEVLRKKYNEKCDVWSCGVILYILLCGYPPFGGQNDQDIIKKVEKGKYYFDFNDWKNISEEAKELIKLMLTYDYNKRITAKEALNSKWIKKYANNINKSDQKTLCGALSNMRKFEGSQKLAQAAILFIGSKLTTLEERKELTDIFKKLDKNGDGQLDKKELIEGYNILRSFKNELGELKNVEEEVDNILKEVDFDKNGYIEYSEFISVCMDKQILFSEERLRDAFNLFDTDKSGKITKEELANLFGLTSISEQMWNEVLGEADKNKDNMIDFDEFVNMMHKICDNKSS
Chain of Plasmodium falciparum protein kinase 6 (PK6, PF3D7_1337100) (Q8IDW1 1-305): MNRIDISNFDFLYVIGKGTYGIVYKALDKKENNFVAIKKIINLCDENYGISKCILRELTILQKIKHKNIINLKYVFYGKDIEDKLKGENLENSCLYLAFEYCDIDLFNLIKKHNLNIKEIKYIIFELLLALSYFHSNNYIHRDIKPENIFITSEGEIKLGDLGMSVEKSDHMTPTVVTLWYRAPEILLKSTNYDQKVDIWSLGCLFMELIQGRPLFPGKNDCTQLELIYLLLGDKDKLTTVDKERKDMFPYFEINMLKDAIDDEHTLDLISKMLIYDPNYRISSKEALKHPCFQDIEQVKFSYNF

For orientation: inhibition means the relative decrease from the control value, in per cent. For the molecule `Cn1cncc1CCN(Cc1ccc(-c2ccc(C(F)(F)F)cc2)cc1)C(=O)Cn1c(SCc2cccc(F)c2F)cc(=O)c2ccccc21`, the growth inhibition in experiment [1] was 90% (active); in experiment [4], 99% (active). The inhibition was 24% in experiment [2] and -5% in experiment [3]. For the same molecule, the outcome in experiment [5], in experiment [6], in experiment [7] and in experiment [8] was inactive.
Consider `c1ccc(-c2nc(Nc3ccncc3)sc2-c2ccccc2)cc1`, for which the growth inhibition in experiment [1] was 18%; in experiment [4] it was 97% (active). Besides, the inhibition in experiment [2] is -5%; in experiment [3], 1%. Besides, the outcome in experiment [5], in experiment [6], in experiment [7] and in experiment [8] was inactive.
`COc1ccc(CNCCc2cccs2)cc1-c1ccc(S(=O)(=O)NCCN2CCCC2)cc1`: the growth inhibition in experiment [1] is 30%; in experiment [4] it was 99% (active). For the same molecule, the values for the inhibition in experiment [2] and in experiment [3] were 30% and 4%, respectively. Moreover, the result in experiment [5], in experiment [6], in experiment [7] and in experiment [8] was inactive.
As to `Cc1cc(NS(=O)(=O)c2cccc(C(C)N3CCC(N4CCCC4)CC3)c2)ccc1C(C)C` (stereo not drawn), the growth inhibition in experiment [1] was 53% (active); in experiment [4], 100% (active). The figures for the inhibition in experiment [2] and in experiment [3] were 30% and -2%, respectively. For the same molecule, the outcome in experiment [5], in experiment [6], in experiment [7] and in experiment [8] was inactive.
For `CC(C)c1ccc(CN2CCC(CNC(=O)c3cc(-c4ccccc4F)cs3)C2)cc1` (stereo not drawn), the growth inhibition in experiment [1] was 29%; in experiment [4] it was 101% (active). The inhibition in experiment [2] was 32%; in experiment [3], 5%. In addition, the outcome in experiment [5], in experiment [6], in experiment [7] and in experiment [8] was inactive.
Take `N=C1C=C(N)C(=O)c2ccccc21`: the growth inhibition was 85% (active) in experiment [1] and 81% (active) in experiment [4]. Further, the inhibition in experiment [2] is 99% (active); in experiment [3] it was -2%. Also, the result in experiment [5], in experiment [6], in experiment [7] and in experiment [8] was inactive.
As to `CC(C)(C)CCN1CCC(CNC(=O)c2cc(-c3cccc(Cl)c3)cs2)C1` (stereo not drawn), the growth inhibition was 13% in experiment [1] and 99% (active) in experiment [4]. Besides, the inhibition in experiment [2] was 50% (active); in experiment [3], 3%. Also, the result in experiment [5], in experiment [6], in experiment [7] and in experiment [8] was inactive.
On to `CS(=O)(=O)c1cc2c(Nc3ccc(N4CCOCC4)cc3)c(C(N)=O)cnc2cc1Br`, for which the growth inhibition was 89% (active) in experiment [1] and 101% (active) in experiment [4]. Also, the inhibition in experiment [2] is -18%; in experiment [3], -2%. Besides, the outcome in experiment [5], in experiment [6], in experiment [7] and in experiment [8] was inactive.
With `COCCNCc1cccc(-c2cc3nccc(Nc4ccc(Oc5ccccc5)cc4)c3cc2Cl)c1`, the growth inhibition in experiment [1] and in experiment [4] was 99% (active) in each case. Besides, the inhibition in experiment [2] was -8%; in experiment [3] it was 1%. For the same molecule, the result in experiment [5], in experiment [6], in experiment [7] and in experiment [8] was inactive.
Consider `CCCC(=O)Nc1ccc(Cl)c(NC(=O)COc2cc(C)ccc2C(C)C)c1`, for which the growth inhibition in experiment [1] was 67% (active); in experiment [4], 87% (active). The inhibition in experiment [2] was 2%; in experiment [3] it was 0%. Moreover, the outcome in experiment [5], in experiment [6], in experiment [7] and in experiment [8] was inactive.
Turning to `Cc1ccccc1C1CCN(C2CCC(NC(=O)/C=C/c3cc(F)ccc3F)CC2)CC1` (stereo not drawn), the growth inhibition in experiment [1] is 36%; in experiment [4], 85% (active). Further, the inhibition in experiment [2] is 47%; in experiment [3], -2%. Further, the outcome in experiment [5], in experiment [6], in experiment [7] and in experiment [8] was inactive.
Turning to `Cn1nc(C(F)(F)F)c(-c2ccc(Br)cc2)c1NC(=O)Nc1ccc(F)cc1F`, the growth inhibition in experiment [1] and in experiment [4] was 99% (active) throughout. In addition, the inhibition was 16% in experiment [2] and 0% in experiment [3]. Further, the result in experiment [5], in experiment [6], in experiment [7] and in experiment [8] was inactive.
With `Cc1nc(-c2nc(NCc3ccc4c(c3)OCO4)ncc2-c2ccsc2)sc1C`, the growth inhibition was 77% (active) in experiment [1] and 97% (active) in experiment [4]. Also, the inhibition in experiment [2] is 7%; in experiment [3], -6%. The outcome in experiment [5], in experiment [6], in experiment [7] and in experiment [8] was inactive.
`CCOc1cc(C(=O)Nc2ccc(-c3nc4ccccc4[nH]3)cc2)cc(OCC)c1OCC`: the growth inhibition is 94% (active) in experiment [1] and 100% (active) in experiment [4]. Moreover, the inhibition in experiment [2] is 42%; in experiment [3], -2%. The outcome in experiment [5], in experiment [6], in experiment [7] and in experiment [8] was inactive.
As to `CN(C)c1cccc(-c2cnc3ccc(NCc4cccc(Cl)c4)nn23)c1`, the growth inhibition in experiment [1] is 98% (active); in experiment [4], 99% (active). Further, the inhibition in experiment [2] is 11%; in experiment [3], -3%. The result in experiment [5], in experiment [6], in experiment [7] and in experiment [8] was inactive.
As for `Cc1ccc2c(c1)c(-c1ccccc1)c(-c1ccccc1)n2CC(O)CN1CCN(CC=Cc2ccccc2)CC1` (stereo not drawn), the growth inhibition in experiment [1] and in experiment [4] was 98% (active) throughout. The inhibition in experiment [2] is 0%; in experiment [3] it was 6%. Further, the outcome in experiment [5], in experiment [6], in experiment [7] and in experiment [8] was inactive.
Take `CN(CCC(CCN1CCC(c2c[nH]c3ccccc23)CC1)c1ccccc1)C(=O)Nc1ccc(Cl)c(Cl)c1` (stereo not drawn): the growth inhibition in experiment [1] is 21%; in experiment [4], 91% (active). The inhibition in experiment [2] was 50% (active); in experiment [3], 3%. Besides, the outcome in experiment [5], in experiment [6], in experiment [7] and in experiment [8] was inactive.
On to `COc1ccccc1C(=O)C1CCCN(C(=O)c2ccccc2C(F)(F)F)C1` (stereo not drawn), for which the growth inhibition is 84% (active) in experiment [1] and 91% (active) in experiment [4]. Further, the inhibition in experiment [2] was -9%; in experiment [3], -4%. Also, the outcome in experiment [5], in experiment [6], in experiment [7] and in experiment [8] was inactive.
`O=C(Cc1cccc(OCCCN(Cc2cccc(C(F)(F)F)c2Cl)CC(c2ccccc2)c2ccccc2)c1)NCc1ccco1`: the growth inhibition in experiment [1] is 84% (active); in experiment [4] it was 94% (active). Also, the inhibition in experiment [2] was 2%; in experiment [3], -6%. The result in experiment [5], in experiment [6], in experiment [7] and in experiment [8] was inactive.
In the case of `CCOc1cc(C(=O)Nc2ccc3nc(N4CCN(C)CC4)cc(C)c3c2)cc(OCC)c1OCC`, the growth inhibition is 50% (active) in experiment [1] and 97% (active) in experiment [4]. For the same molecule, the inhibition in experiment [2] is 14%; in experiment [3], -1%. Further, the result in experiment [5], in experiment [6], in experiment [7] and in experiment [8] was inactive.
With `O=C(Nc1cccc(-c2ccc(-c3nc4ccc(C(F)(F)F)cc4[nH]3)s2)c1)c1cccnc1`, the growth inhibition in experiment [1] is 99% (active); in experiment [4], 101% (active). For the same molecule, the inhibition in experiment [2] is 74% (active); in experiment [3], -3%. Also, the result in experiment [5], in experiment [6], in experiment [7] and in experiment [8] was inactive.
